This passage reports inhibition results from ChEMBL document CHEMBL3433997, “St. Jude Leishmania screening dataset” (2016).

What is called inhibition is the relative decrease from the control value, in per cent.

Common to all, as to format: functional
In test [1] the target is Solute carrier family 2, facilitated glucose transporter member 1 (Homo sapiens) (UniProt P11166). In words: ST_JUDE_LEISH: Cytotoxicity at 2uM final concentration against transgenic Leishmania Mexicana promastigotes LmGLUT1 that are glucose transport deficient and complemented with the human glucose transporter GLUT1. Activity is measured by DNA content using SYBR green in vitro.

Test [2] has as its target Hexose transporter 1 (Plasmodium falciparum) (UniProt O97467). In words: ST_JUDE_LEISH: Cytotoxicity at 2uM final concentration against transgenic Leishmania Mexicana promastigotes LmPfHT that are glucose transport deficient and complemented with the Plasmodium falciparum hexose transporter. Activity is measured by DNA content using SYBR green in vitro.
Test [3] concerns the target Glucose transporter (Leishmania mexicana) (UniProt O61059). Description: ST_JUDE_LEISH: Cytotoxicity at 2uM final concentration against transgenic Leishmania Mexicana promastigotes LmGT2 that are glucose transport deficient and complemented with the L. Mexicana glucose transporter 2. Activity is measured by DNA content using SYBR green in vitro.

Sequence of Solute carrier family 2, facilitated glucose transporter member 1 (Homo sapiens) (P11166 whole entry): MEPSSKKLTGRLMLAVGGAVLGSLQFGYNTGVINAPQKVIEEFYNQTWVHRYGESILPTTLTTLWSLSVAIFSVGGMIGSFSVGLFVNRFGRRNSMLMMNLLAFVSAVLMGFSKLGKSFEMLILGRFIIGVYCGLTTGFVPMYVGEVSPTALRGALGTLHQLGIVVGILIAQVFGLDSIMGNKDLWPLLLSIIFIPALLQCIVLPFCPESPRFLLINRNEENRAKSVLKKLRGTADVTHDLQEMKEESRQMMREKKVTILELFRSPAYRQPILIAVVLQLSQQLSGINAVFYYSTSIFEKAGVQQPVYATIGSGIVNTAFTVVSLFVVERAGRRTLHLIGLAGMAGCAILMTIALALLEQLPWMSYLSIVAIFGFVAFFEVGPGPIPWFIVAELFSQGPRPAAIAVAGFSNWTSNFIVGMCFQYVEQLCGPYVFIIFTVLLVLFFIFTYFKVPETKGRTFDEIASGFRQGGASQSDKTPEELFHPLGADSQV

Take `COc1ccc2nccc([C@@H](O)CN3CCC(NC(=O)C(c4cc5ccccc5o4)N4CCN(C(c5ccccc5)c5ccccc5)CC4)CC3)c2c1` (stereo partly drawn): the inhibition in test [1] worked out at 3.01%; in test [2] it was 1.55%; in test [3] it was 1.41%.
For `CCN(CC)CCN(Cc1ccc(-c2ccc(C(F)(F)F)cc2)cc1)C(=O)Cn1c(CCc2cccc(F)c2F)cc(=O)c(C)c1C`, the inhibition came to 11.5% in test [1], 8.35% in test [2] and 3.62% in test [3].
Turning to `CCNc1cc(C)nc(Nc2ccccc2)n1`, the results for the inhibition in test [1], in test [2] and in test [3] were 15.2%, 5.92% and 3.47%, respectively.
`COc1ccc(CNCc2cccc(-c3ccc(-c4nc5cccc(C)c5[nH]4)s3)c2)cc1`: the values for the inhibition in test [1], in test [2] and in test [3] were 3.18%, 2.97% and 2.36%, respectively.
`Cc1cc(N[C@@H](Cc2ccccc2)C(=O)NCCc2ccccc2)nc(NCCc2ccc(F)cc2)n1`: the inhibition in test [1] is -1.91%; in test [2], -1.86%; in test [3], -1.12%.
The corresponding values for `Cc1cc(O)c(CN(C)Cc2ccc3c(c2)OCCO3)cc1C(C)C` are 4.86%, 5.38% and 2.54%.
For the compound `CC(C)(C)c1ccc(OC(=O)c2ccc(NC(=O)N[C@@H](Cc3ccc(O)cc3)C(=O)NC3CCN(Cc4ccc(O)cc4)C3)cc2)cc1` (stereo partly drawn), the inhibition is 9.86% in test [1], 4% in test [2] and 9.56% in test [3].
Regarding `O=C(Nc1cccc(Cl)c1)N(CCCn1ccnc1)Cc1csc(-c2ccc(CNCc3ccccc3)cc2)n1`, the figures for the inhibition in test [1], in test [2] and in test [3] were 5.54%, 3.76% and 4.27%, respectively.
In the case of `Cc1ccccc1C1CCN(C2CCC(NC(=O)c3cc4cc(C(C)C)ccc4[nH]3)CC2)CC1` (stereo not drawn), the inhibition in test [1] was 1.91%; in test [2] it was 2.91%; in test [3], 1.43%.
Take `COc1ccc(CN(C)CCCc2ccc(NC(=O)c3cccc4c(=O)c5cccc(F)c5[nH]c34)cc2)cc1OC`: the inhibition in test [1] worked out at 14.2%; in test [2] it was 9.74%; in test [3], 10.1%.
The corresponding values for `CN(C)c1ccc(CN2CCC(NC(=O)c3ccc(-c4cccc(F)c4)s3)CC2)cc1` are 4.53%, 5.36% and 1.82%.
Turning to `Cc1ccc(C(c2nnnn2C2CCCC2)N(Cc2ccco2)Cc2ccccc2Cl)cc1` (stereo not drawn), the values for the inhibition in test [1], in test [2] and in test [3] were 9.7%, 9.7% and 8.53%, respectively.
For the compound `CC(C)(C)CC(C)(C)c1ccc(O)c(C(=O)Nc2ccc([N+](=O)[O-])cc2)c1`, the inhibition in test [1] is 1.13%; in test [2] it was 1.55%; in test [3], 0.23%.
Consider `c1ccc2oc(-c3cc4ccncc4cc3OC3CCNCC3)cc2c1`, for which the inhibition in test [1] was -1.3%; in test [2], -3.57%; in test [3], -3.28%.
Turning to `O=C(Nc1nc(-c2ccccn2)cs1)c1ccc(Br)s1`, the inhibition is -1.89% in test [1], 4.54% in test [2] and 0.61% in test [3].
`Cc1c(S(=O)(=O)Nc2ccc3ccn(CCN(C)C)c3c2)sc2ccc(Cl)cc12`: the inhibition is -0.44% in test [1], -0.46% in test [2] and 1.18% in test [3].
As for `Brc1ccc(C=NNc2nc3ccccc3[nH]2)cc1`, the results for the inhibition in test [1], in test [2] and in test [3] were 6.61%, 4.26% and 2.59%, respectively.
As for `Cc1cc2nc(-c3ccc(/C=C/C(=O)NC4CCCCC4)cc3)[nH]c2cc1C`, the inhibition in test [1] turned out to be 0.61%; in test [2] it was 1.82%; in test [3] it was 1.51%.
Turning to `CN(C)CCCNc1ncnc2c1[nH]c1ccc(Br)cc12`, the values for the inhibition in test [1], in test [2] and in test [3] were 1.44%, 2.41% and 1.04%, respectively.
For `O=C(N[C@@H](Cc1ccccc1)[C@H](O)CNCCC(F)(F)F)c1cccc(OCC2CC2)c1`, the figures for the inhibition in test [1], in test [2] and in test [3] were -0.59%, -0.22% and 0.56%, respectively.
`CCC(C)NC(=O)Nc1cccc(-c2cccc(-c3nc4cccc(C)c4[nH]3)c2)c1` (stereo not drawn): the inhibition is -1.54% in test [1], -0.37% in test [2] and 11.5% in test [3].
For `O=C(Nc1cccc(CN2CCCN(Cc3ccc(O)cc3)CC2)c1)c1cccc(F)c1`, the inhibition in test [1] worked out at 10.8%; in test [2] it was 10.4%; in test [3], 9.62%.
Take `Nc1ccc2[nH]cc(C3CCN(CC4CCC(NC(=O)/C=C/c5ccc(Cl)c(Cl)c5)CC4)CC3)c2n1` (stereo not drawn): the inhibition in test [1] is -2.2%; in test [2], -0.28%; in test [3], -4.12%.
With `Cc1cc(=O)c2cc(Oc3ccc(OC(F)(F)F)cc3)ccc2[nH]1`, the inhibition in test [1] is -0.06%; in test [2], 0.96%; in test [3], -1.19%.
`COc1ccc(C=NN=c2c3ccccc3[nH]c3ccccc23)c2ccccc12`: the inhibition in test [1] worked out at 6.42%; in test [2] it was 5.85%; in test [3], 5.05%.
Regarding `COc1ccc(NC(=O)CCNc2cc(C)nc(Nc3ccccc3)n2)cc1`, the inhibition in test [1] was 5.84%; in test [2], 5.64%; in test [3], 5.8%.
Consider `O=C(Nc1cccc(CN2CCCN(CC3CCCCC3)CC2)c1)c1cc2ccccc2s1`, for which the inhibition in test [1] is 1.81%; in test [2], 0.88%; in test [3], -8.67%.
On to `COc1cc(NC2CCCC(NCc3cn(S(=O)(=O)c4ccccc4)c4ccccc34)C2)nc2ccccc12` (stereo not drawn), for which the inhibition in test [1] was 1.09%; in test [2], 2.28%; in test [3] it was 2.67%.
As to `COc1ccc(NC(=O)CCNc2ccnc(NCCc3ccc(F)cc3)n2)cc1`, the inhibition in test [1] worked out at 2.48%; in test [2], 2.27%; in test [3], 1.75%.
`FC(F)(F)c1ccc2[nH]c(-c3ccc(-c4ccc(CNCc5ccccc5)cc4)cc3)nc2c1`: the inhibition in test [1] turned out to be 8.83%; in test [2], 6.65%; in test [3], 6.47%.
For `O=C(NCCN1CCCCC1)c1cc2cc(-c3ccccc3)ccc2n1S(=O)(=O)c1ccccc1`, in that order: 71.9%, 74.7% and 55.4%.
As for `COc1ccc(/C=C/C(=O)N2CCc3cc4nccc(N5CCN6CCC[C@H]6C5)c4cc32)cc1`, the inhibition is 3.43% in test [1], 4.78% in test [2] and 4.53% in test [3].
With `CN(C)CCNC(=O)N1CCCN(c2ncnc3cc(-c4ccccc4)sc23)CC1`, the inhibition came to 8.06% in test [1], 5.39% in test [2] and 6.1% in test [3].
`Cc1nc(N)nc(N)c1OCCCCOc1ccccc1`: the results for the inhibition in test [1], in test [2] and in test [3] were 3.87%, 2.98% and 2.4%, respectively.
`CN1CCCN(Cc2ccc(-c3ccc(NC(=O)c4cccc(Cl)c4)cc3)cc2)CC1`: the values for the inhibition in test [1], in test [2] and in test [3] were 0.35%, -1.66% and -0.18%, respectively.
Regarding `C=CCOc1ccc(CNC2CCN(Cc3ccccc3)CC2)cc1Br`, the figures for the inhibition in test [1], in test [2] and in test [3] were 2.99%, 4.16% and 0.3%, respectively.
